Compound activity from PubChem BioAssay.
The list is not random: actives were taken first. Their share in the collection is about 4.1%.
DAX1 inh-1 – inhibitors of DAX1 repression of SF-1 activated StAR promoter. HEK293T StAR-luciferase reporter, SF-1/DAX-1 repression relief. inhibition, % at 6.8 µM. 370,000 compounds, 1.1% hits. AID 652010;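 active = inhibition above the mean over all tested compounds plus 3 SD, cut at about 3.6% in these data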;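 note: 0% = DAX-1 cells with DMSO and 100% = cells lacking DAX-1 with DMSO; higher inhibition means more luminescence from relief of DAX-1 repression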
DAX1 inh-2 – NR0B1 (DAX1) inhibition; P51843; HEK293 Gal4-DAX1 luciferase reporter, luminescence; inhibition, % at 6.75 µM; 340,000 compounds, 0.99% hits; AID 504766;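 active = inhibition above the mean over all tested compounds plus 3 SD, cut at about 4.2% in these data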;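 note: 0% = DAX1-transfected cells with DMSO and 100% = empty-vector control cells with DMSO; inhibition shows as a rise in luminescence from relieved DAX1 repression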
Target sequence (P51843 207-470 limits assumed): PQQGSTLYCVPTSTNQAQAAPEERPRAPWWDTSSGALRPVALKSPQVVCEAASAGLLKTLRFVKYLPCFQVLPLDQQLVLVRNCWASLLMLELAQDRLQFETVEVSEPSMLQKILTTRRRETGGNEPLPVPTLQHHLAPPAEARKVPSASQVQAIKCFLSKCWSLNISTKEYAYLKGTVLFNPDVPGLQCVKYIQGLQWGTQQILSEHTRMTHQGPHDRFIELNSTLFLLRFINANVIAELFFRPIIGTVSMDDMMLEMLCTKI
hcDAF12 agonist – activates DAF-12 receptor from parasite H. contortus. HEK293 hcDAF-12 lit1-tk-luc reporter, luminescence; 0% DMSO, 100% Δ7-dafachronic acid. activation, % at 6.8 µM. 370,000 compounds, 1.4% hits;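 active = activation above the mean of all tested compounds plus 3 SD, cut at about 5.5% in these data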;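 note: 100% = response to 3 µM Δ7-dafachronic acid high control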
hgDAF12 agonist – hgDAF-12 agonism, primary luciferase screen. activation, % at 6.8 µM. 370,000 compounds, 1.8% hits. HEK293 GAL4-hgDAF12 UAS-luciferase reporter, agonist luminescence; normalized to butyrate control;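 active = activation above a cutoff set at the mean of all screened compounds plus 3 SD, cut at about 10% in these data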;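 note: 0% = DMSO wells and 100% = sodium butyrate wells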
ssDAF12 agonist – S. stercoralis DAF-12 activation, primary screen; 370,000 compounds, 1% hits; HEK293 ssDAF-12/GRIP1 lit1-tk-luc reporter, luminescence; % of 3 µM dafachronic acid response; activation, % at 6.8 µM;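 active = activation above the mean over all tested compounds plus 3 SD, cut at about 0.9% in these data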;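 note: 0% = DMSO-only wells and 100% = 3 µM delta7-dafachronic acid wells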
An asterisk follows results filed as active; x = not tested or not shown.

SMILES | DAX1 inh-1 | DAX1 inh-2 | hcDAF12 agonist | hgDAF12 agonist | ssDAF12 agonist
CC(C)c1[nH]nc2c1C(c1ccccc1)N(c1ccccc1)C2=O (centres undefined) | 0.4 | x | 0.8 | -3.1 | -0.3
Cc1cc(N)n2ncc(-c3ccc(F)cc3)c2n1 | 1.8 | -0.7 | 1.0 | 8.6 | -0.9
COc1ccc(CNc2ccc([N+](=O)[O-])cn2)cc1 | 0.4 | 2.4 | -0.3 | 11.7* | -0.4
O=C(NCc1n[nH]c(=S)n1-c1ccc(Cl)c(Cl)c1)c1ccc(S(=O)(=O)N2CCCCC2)cc1 | 0.9 | 0.7 | -0.5 | 0.8 | -1.5
COc1cc(-c2csc(N3CCC(C(N)=O)CC3)n2)cc(OC)c1OC | x | x | -0.8 | -0.2 | -1.4
COc1ccc2c(c1OC)C(=O)OC2Nc1nc(-c2cc3cc(Br)ccc3oc2=O)cs1 (centres undefined) | 2.1 | 4.8* | 0.7 | 10.6* | -0.6
COC(=O)c1cccc(NC(=O)c2cc3ccccc3o2)c1 | 2.2 | -0.6 | 2.9 | 12.1* | 0.3
Cn1c(CC(=O)Nc2ccc(F)cc2)c(Sc2ccccc2)c2ccccc21 | 0.1 | 0.2 | 6.5* | 0.2 | -0.6
CC(=O)c1ccc(NC(=O)N2CCc3ccccc3C2)cc1 | -2.7 | -0.3 | -0.3 | 2.8 | -1.3
CN1CCCCC(NC(=O)c2ccc3ccccc3c2)C1=O (centres undefined) | 1.1 | x | 1.4 | 10.6* | -0.6
CCC(=O)N(C)CCc1cc2c(c(OC)c1/C=N/NC(=O)c1ccncc1)OCO2 | -0.2 | 4.2* | -0.5 | 1.5 | -1.4
COc1ccccc1N=Nc1c(O)[nH]c2ccc(Br)cc12 | 0.0 | 1.1 | 6.4* | 2.2 | 1.0*
O=C(Nc1ccc2c(c1)OCCO2)c1ccc(Br)o1 | 2.4 | 0.6 | 4.1 | 12.4* | 0.1
Cc1cccn2cc(-c3ccc(F)cc3)cc12 | 0.6 | 0.2 | 1.8 | 3.8 | -1.2
CC(=O)NC(CC(=O)OCC(=O)c1cc(C)ccc1C)c1ccccc1 (centres undefined) | 4.3* | 0.2 | -0.1 | -0.7 | -1.0
O=C(NC1CCCC1)c1cc2c(ccc3ccccc32)o1 | 3.2 | 1.0 | 4.7 | 11.2* | 0.3
Cc1ccc(S(=O)(=O)Nc2ccncc2)c(C)c1N(C)S(=O)(=O)c1ccc(F)cc1 | -0.1 | 0.8 | 5.7* | -0.9 | -1.5
COc1cccc(NC(=O)Nc2ccc3c(c2)CCC3)c1 | 4.1* | 0.8 | 3.8 | 11.7* | -0.7
O=C(O)CC(Sc1ccc(Cl)cc1)C(=O)Nc1ccccc1 (centres undefined) | -0.2 | x | -1.8 | 0.6 | -1.5
CSc1ccccc1NC(=O)CN(C)Cc1c(O)ccc2ccccc12 | 0.4 | 2.0 | 6.2* | -2.6 | -0.8
CN[C@H]1C[C@H]2c3[nH]c4cccc(-c5cccc(C)c5)c4c3CCN2C(=O)[C@H]1[C@H](C)O | 0.2 | x | -1.4 | 1.0 | -1.7
c1ccc(COc2ccc(OCCN3CCCC3)cc2)cc1 | 0.5 | -1.6 | 0.6 | 6.0 | -1.8
Cc1nnc(SCC(=O)Nc2ccc(Cl)cn2)n1Cc1ccccc1 | -0.5 | 6.0* | -0.6 | -1.2 | -0.9
CN1Cc2c(N3CCOCC3)nc3sc(C(=O)c4ccc(Br)cc4)c(N)c3c2CC1(C)C | 0.2 | x | -1.0 | 2.6 | -0.8
CC(C)(C)c1ccc(-c2noc(CCC(=O)NC3CC3)n2)cc1 | x | x | -6.8 | -12.2 | -3.0
SMILES | DAX1 inh-1 | DAX1 inh-2 | hcDAF12 agonist | hgDAF12 agonist | ssDAF12 agonist
COc1cc(C2NC(=S)NC(C)=C2C(=O)Nc2ccc(C)cc2)ccc1O (centres undefined) | 1.7 | 1.6 | 3.1 | 10.9* | 0.1
O=C(Nc1cccc(-c2cnc3ccccc3n2)c1)c1ccco1 | -0.2 | -0.1 | -1.0 | 0.8 | -1.2
CS(=O)(=O)N(CC(=O)N1CCOCC1)c1ccc(Cl)cc1 | -0.5 | 0.4 | 6.0* | -0.2 | 0.3
CCc1c(-c2ccccc2)ncn1CCc1ccccc1OC | -1.4 | x | -4.0 | 0.6 | -1.6
CC(C)(C)C(=O)NC1CCCCN(Cc2cccc(Cl)c2)C1=O (centres undefined) | -3.0 | x | -2.7 | -4.2 | -1.3
CC(=O)N1C[C@H]2CON(C)[C@H]2C[C@H]1c1ccccc1Br | -0.9 | 0.0 | -1.7 | -0.8 | 1.1*
O=c1cc(-c2ccccc2)oc2cccc(O)c12 | 1.1 | 4.9* | -1.4 | 4.2 | -0.1
O=C(NNC(=O)c1ccccc1Br)c1ccccc1Cl | 0.8 | 5.5* | -0.2 | 0.4 | -0.5
Cc1csc(SC(C)C(=O)NCC2CCCCC2)n1 (centres undefined) | -0.1 | 0.6 | 1.1 | -0.7 | 1.0*
COC(=O)/C(=C\Nc1ccccc1N)c1ncc(C(F)(F)F)cc1Cl | 4.3* | 1.3 | 5.7* | 11.7* | 0.7
Nc1n[nH]c(N)c1N=Nc1ccc(Cl)cc1 | 0.4 | -1.5 | 1.9 | 13.2* | -1.5
OC1CCC(Nc2ccn3nc(-c4cccc(Cl)c4)cc3n2)CC1 (centres undefined) | 2.2 | x | 0.3 | 3.3 | -0.6
N#CCC[C@H]1CC[C@]2(CCCN(c3ccccc3)C2)O1 | 0.7 | x | 1.5 | -0.6 | -1.2
O=C(Cn1cnc2c(oc3nc4c(cc32)CCCC4)c1=O)Nc1ccccc1 | -0.1 | 0.1 | -1.2 | 2.9 | 0.3
CC(C)c1ccc(N=C2NN=C(c3cccs3)CS2)cc1 | 3.2 | 7.2* | 2.2 | 5.9 | -0.1
CCC1CCc2c([nH]c3ccccc3c2=O)O1 (centres undefined) | -0.1 | 3.6 | 0.0 | 0.0 | 0.2
C=C(C)c1cccc(C(C)(C)NC(=O)Nc2nnc(C(C)C)s2)c1 | -0.3 | -1.3 | -1.4 | -1.3 | -1.8
Cn1cccc1C(=O)NNC(=O)c1ccccc1Br | 3.4 | 2.3 | 1.1 | 5.7 | 0.2
O=C(Nc1cccc(NC(=O)c2cccnc2)c1)c1cccnc1 | x | -0.3 | x | x | x
O=C(NCc1c(F)cccc1F)C1CCC(CNS(=O)(=O)c2cccc3cccnc23)CC1 (centres undefined) | -0.9 | x | -2.2 | -3.3 | -1.1
CC1CCC/C(=C\Nc2ccc(O)cc2)C1=O (centres undefined) | 0.6 | -0.1 | 1.3 | 2.8 | -1.1
COCCCNC(=O)C[C@H]1C[C@@]2(C(=O)OC)C(=C[C@H](C(C)(C)C)O[C@@H]2C)N(Cc2ccco2)C1=O | -0.3 | x | -0.6 | 2.4 | -1.5
COC(=O)[C@]12C=CCN1[C@H](c1ccc(Cl)cc1)c1c(c3ccccc3n1S(=O)(=O)c1ccc(C)cc1)C2 | 0.3 | x | 2.5 | -2.6 | 0.0
